# This is a sample that favours compounds with a hit; in the whole collection about 9.3% have one here.
# Vaccinia mCherry = qHTS for Stage-Specific Inhibitors of Vaccinia Orthopoxvirus: mCherry Reporter Primary qHTS; Potency, µM (series often up to 36.5 µM), usual class: inhibitors; Vaccinia virus mCherry reporter infection, fluorescence; actives 0.63% (n = 310,000); calls by dose curve; tested in A549 cells; note: nearly all actives have a fitted effect of over 35% in size
# HCMV inh = qHTS Assay for inhibitors of the human cytomegalovirus (HCMV) | HFF cells, HCMV-luciferase reporter, 72 h; active compounds read low | activity change, negative = inhibition, % at 57.5 µM | actives 4.5% (n = 410,000) | AID 1259415, 2018; in the data active = activity change below about -60%; inconclusive = no clear call, values can overlap the other calls; inactive = above about -39%
#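 HFF cells seeded 16 h at 37C, treated with compounds, infected with luciferase-reporter HCMV at MOI 1 PFU/cell; luciferase read at 72 h post infection, normalized to buffer-only and Salinomycin controls.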
# HCV inhibitor = qHTS Assay for Inhibitors of Hepatitis C Virus (HCV); Huh7.5.1 HCVcc-Cre infection, luciferase reporter, 44 h; Potency, µM (doses to about 41.8 µM), most hits filed as inhibitors; actives 3.4% (n = 340,000); AID 651820, 2012
#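 HCVcc-Cre virus at an moi near 0.5 was added right after compound to cells cultured 4 h from seeding (1,000 cells/well). Luciferase activity was determined 44 h later, 15 min after substrate addition at RT.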
# Sm TGR inh = qHTS Assay for the Inhibitors of Schistosoma Mansoni Peroxiredoxins | actives 3% (n = 360,000) | Potency, µM (highest dose often 114 µM), most hits filed as inhibitors | purified TGR, DTNB reduction, TNB absorbance 405 nm; note: nearly all actives have a fitted effect of over 60% in size
#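 TGR 20 nM + NADPH 100 uM (dispensed conc.), cpd preinc 15 min RT; start with NADPH (500 uM addition) then DTNB (15 mM addition). Kinetic TNB absorbance, 405 nm filter. Four-parameter Hill fit across titration.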
# Vaccinia Venus = qHTS for Stage-Specific Inhibitors of Vaccinia Orthopoxvirus: Venus Reporter Primary qHTS; Vaccinia virus Venus reporter expression, fluorescence; Potency, µM (doses to about 36.5 µM), hits mostly inhibitors; actives 0.46% (n = 330,000); calls by dose curve; tested in A549 cells; note: nearly all actives have a fitted effect of over 30% in size
# FMDV inh = High Throughput Screening for Foot and Mouth Disease Virus Antivirals. FMDV antiviral cell-based qHTS. Potency, µM (highest dose often 57.9 µM), usual class: inhibitors. actives 1.2% (n = 410,000). AID 1159524, 2015; calls by dose curve; tested in HEK293T cells; note: read-out not given here; nearly all actives have a fitted effect of over 45% in size
# Hits are given with their value; i = inactive; ? = inconclusive; nt = not tested or not shown; ! = a repeat was not active; [ ] = remark or other dose. Unless noted, calls come from the whole dose curve; as a rule, active = well fitted curve in the direction sought with a large enough effect; inconclusive = small, poorly fitted or top-dose-only effect, or another doubt; inactive = no such curve, though single readings can be large; an effect the other way counts as inactive or inconclusive.
SMILES,Vaccinia mCherry,HCMV inh,HCV inhibitor,Sm TGR inh,Vaccinia Venus,FMDV inh
NC1=NC(=O)C(CC(=O)c2ccc(Cl)cc2)S1 (centres undefined),i,i,i,20µM,i,i
CSc1ccc(/C=C/c2ccc3cccc(O)c3n2)cc1,i,-66,?,i,i,i
O=C1NC2c3c(Cl)sc(Cl)c3C(=O)C2O1 (centres undefined),i,i,?,nt,i,?
Cc1ccc(-c2nnc3n2N=C(c2ccccc2Br)CS3)cc1,i,-77.8,?,i,i,i
CCOC(=O)Nc1ccc(S(=O)(=O)Nc2cc(C)on2)cc1,nt,i,i,i,nt,i
CCCCCCC(=O)N(O)C1CC(=O)N(c2ccc(Cl)cc2)C1=O (centres undefined),i[7.34 µM],i,i,0.56µM,i[7.34 µM],i
COc1ccc(/C=N/NC(=O)c2cccnc2)cc1CN1CCc2cc(OC)c(OC)cc2C1C (centres undefined),i,i,i,i,i,i
CCN(CC)CCCN(Cc1cc2ccc(C)c(C)c2[nH]c1=O)C(=O)NC1CCCCC1,nt,i,5.6µM,i,nt,i
CC1CCCC(C)N1S(=O)(=O)c1ccc(S(=O)(=O)N2CCOCC2)cc1 (centres undefined),i,i,i,i,i,i
CCN(CC)c1ccc(S(=O)(=O)N2CCOCC2)cc1NC(=O)CN1C(=O)NC2(CCCC2)C1=O,i,i,i,i,i,i
CCc1ccc(NC(=O)CSc2nc3c(sc4ccccc43)c(=O)n2CCCOC(C)C)cc1,i,?,nt,i,i,i
COCCn1c(SCC(=O)N2CCCC(C)C2)nnc1-c1ccco1 (centres undefined),i,?,i,?,i,i
O=C(Nc1sc2c(c1C(=O)NC1CC1)CCCCCC2)c1ccco1,nt,i,i,?,nt,i
COc1ccc(CC(=O)Nc2nc3ccccc3s2)cc1S(=O)(=O)N1CCOCC1,nt,i,11µM,i,nt,?
COC(=O)c1cccc(NC(=O)NC(=O)c2ccc(Cl)cc2)c1,i,i,i,i,i,i
CO/N=C/c1ccc(N2CCN(C(=O)c3ccc(Cl)cc3Cl)CC2)c([N+](=O)[O-])c1,nt,-97.8,8.91µM,i,nt,12.6µM
Cc1cc(C)c2cc(CN(Cc3cccnc3)C(=O)c3ccc(F)cc3)c(Cl)nc2c1,i,i,i,i,i,?
CCCCN1CC(COCc2ccccc2)Oc2cccc(Oc3ccc(SC)c(C)c3)c2S1(=O)=O (centres undefined),nt,-80.0,nt,nt,nt,nt
Cc1nc(N)c(CC(Br)CBr)c(Cl)n1 (centres undefined),nt,-68,i,i,nt,i
CCOc1ccc(-c2nc(CCl)cs2)cc1OC,i,i,i,i,i,i
O=c1[nH]c(-c2ccccn2)nc2ccccc12,nt,-106.4,?,i,i,i
CCCCCC1=C(C(=O)OC)C(C(=O)OCC)N(S(=O)(=O)C(F)(F)F)c2ccccc21 (centres undefined),i,i,11.2µM,nt,i,?
CCCCCN1C(=O)c2ccccc2[C@@]2(C(=O)OCC)Cc3cc(Cl)ccc3[C@@H]12,?,?,nt,nt,i,?
COc1ccc(NC(=O)CCN2CCCCCC2)cc1,i,i,i,i,i,i
CCOCCOC(=O)C1=C(C)Nc2ccc(C)cc2S1,nt,i,i,i,nt,i
SMILES,Vaccinia mCherry,HCMV inh,HCV inhibitor,Sm TGR inh,Vaccinia Venus,FMDV inh
O=C(Nc1nc(-c2cccs2)cs1)c1cccc(S(=O)(=O)N2CCCCCC2)c1,?,i,11.2µM,i,?,i
Cn1ncc2c(Nc3ccc(Br)cc3)nc(Nc3ccc(Br)cc3)nc21,?,i,?,i,?,?
Nc1nc(Nc2ccccc2)nc(NC2CCCCC2)c1[N+](=O)[O-],?,-78.6,10µM,i,?,i
CSc1ccc(S(=O)(=O)N(CC(=O)NCc2ccccn2)c2ccc(C)cc2)cc1,i,?,i,i,i,i
Cc1nc(NC(=O)c2ccc(Cl)cc2)nc2cc3c(cc12)OCO3,i,i,i,i,i,i
COc1ccc(CNC(=O)COC(=O)c2n[nH]c3ccccc23)cc1OC,nt,i,10µM,i,nt,11.2µM
Cc1cc(C)c2c(=O)[nH]c(SCC(=O)NCCc3ccccc3)nc2n1,i,i,i,i,i,nt
CCCCNc1nc(N)nc(-c2cc(Cl)ccc2O)n1,?,i,?,i,20µM,i
CC(C)(O)CC[C@H](OC(=O)c1ccccc1)[C@](C)(O)[C@H]1CC[C@@]2(O)C3=CC(=O)[C@@H]4C[C@@H](O)[C@H](O)C[C@]4(C)C3CC[C@]12C (some centres undefined),nt,?,i,i,nt,i
COc1ccc(NC(=O)C23CC4CC(C2)CC(n2cnc(Br)n2)(C4)C3)cc1Cl,i,i,?,i,i,i
Cc1cccnc1Nc1nc(-c2ccccn2)cs1,2.5µM,-106,?,i,3.2µM,i
O=C(CSc1nnc(SCc2ccccc2)s1)N/N=C/c1c[nH]c2ccccc12,i,i,i,i,i,i
CCCCN(CC)CCCNC(=O)c1cn(CC(C)C)c(=O)c2c1c1ccccc1n2C,i,i,?,31.6µM!,i,i
Clc1ccccc1CN1CCC(Cc2ccccc2)CC1,i,-101.0,i,i,i,i
CCOc1ccccc1N1CCN(CC(O)COC2CCCc3ccccc32)CC1 (centres undefined),?,i,11.2µM,i,i,i
CS(=O)(=O)N(CC(=O)NCc1ccccc1Cl)c1cccc([N+](=O)[O-])c1,i,i,i,i,i,i
O=C(/C=C/c1cn(CC(O)CN2CCCCC2)c2ccccc12)c1ccccc1 (centres undefined),i,-84.5,?,i,i,i
COc1ccc(NC(=O)CSc2nc3c(cc2C#N)CN(C)CC3)cc1,i,i,i,79µM,i,i
COc1ccc(OC)c(C2=Nn3c(nnc3C3CCCCC3)SC2)c1,?,?,16µM,i,i,i

# Screening data from PubChem.
